Test results: the supplement of paper PMC10849652
Targets with a hit are over-represented here; the source holds about 8,800 in all. About 0.5% of all pairs of compound and target were hits.

Experiments:
Test in all cases: log2 fold change, soluble protein after heating vs DMSO (PISA); higher = thermal stabilisation; K562 lysate, 10 uM; active = over 0.2 and 3.5 SD of the protein, either way, in both replicates (recomputed)
[1] = compound: C1=CC=C(C=C1)[C@H](COC2=CC3=C(C=C2)NC(=O)N3)NC(=O)C4=CC=CN(C4=O)CC5=CC(=C(C=C5)F)F
Procedure, shortened: (§1)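 K562 pellets were dounce-homogenised in PBS pH 7.4 with 1 mM MgCl2, and the crude extract at 1 mg/mL protein was treated with 10 μM compound for 30 min. Aliquots were heated for 3 min across 48°C-58°C, pooled, and brought to 0.5% NP-40 at 4°C; soluble protein was the supernatant after 21,000xg for 90 min. Soluble protein was quantified by TMTpro 16plex LC-MS/MS with channel sums equalised, and reported as log2 fold change in thermal stability against DMSO controls, with values from duplicates.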

[2] = compound: CC1=C(SC2=C1C(=N[C@H](C3=NN=C(N32)C)CC(=O)N)C4=CC=C(C=C4)Cl)C
Procedure, shortened: as §1

[3] = compound: CC1=C2C(=CC=C1)N=C(N(C2=O)C3=CC=CC=C3C)CN4C=NC5=C(N=CN=C54)N
Procedure, shortened: as §1

[4] = compound: Cc1sc2c(c1C)C(c1ccc(Cl)cc1)=N[C@@H](CC(=O)OC(C)(C)C)c1nnc(C)n1-2
Procedure, shortened: as §1

[5] = compound: c1ccc([C@@H]2C[C@H]2NC2CCNCC2)cc1
Procedure, shortened: as §1

Measured: log2 fold change

PAIP2 (UniProt Q9BPZ3)
Chain of UniProt Q9BPZ3 (Q9BPZ3 whole entry, looked up): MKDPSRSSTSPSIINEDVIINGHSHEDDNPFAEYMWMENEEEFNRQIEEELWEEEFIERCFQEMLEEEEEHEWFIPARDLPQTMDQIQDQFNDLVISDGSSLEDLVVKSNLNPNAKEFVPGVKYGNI
inactive: [1] -0.009 | [2] 0.042 | [3] 0.03 | [4] 0.021 | [5] 0.036

NFAT5 isoform 4 (UniProt O94916)
inactive: [1] -0.208 | [2] 0.11

MTHFD1, A0A384N5Y3
inactive: [1] -0.003 | [2] -0.002 | [3] 0.015 | [4] 0.018 | [5] 0.071

NUP98 (UniProt P52948)
inactive: [1] -0.018 | [2] -0.03 | [3] 0.037 | [4] 0.052 | [5] -0.003

NELFCD (UniProt Q8IXH7)
inactive: [1] -0.035 | [2] 0.023 | [3] 0.018 | [4] 0.003 | [5] 0.025

NCAPD2 (UniProt Q15021)
inactive: [1] -0.023 | [2] 0.028 | [3] 0.026 | [4] 0.008 | [5] 0.022

MTA3 (UniProt Q9BTC8)
inactive: [1] -0.006 | [2] -0.047 | [3] 0.002 | [4] 0.014 | [5] -0.001

MYCBP2 (UniProt O75592)
inactive: [1] -0.006 | [2] -0.003 | [3] 0.017 | [4] 0.005 | [5] -0.005

N4BP2 (UniProt Q86UW6)
Chain of UniProt Q86UW6 (Q86UW6 whole entry, looked up): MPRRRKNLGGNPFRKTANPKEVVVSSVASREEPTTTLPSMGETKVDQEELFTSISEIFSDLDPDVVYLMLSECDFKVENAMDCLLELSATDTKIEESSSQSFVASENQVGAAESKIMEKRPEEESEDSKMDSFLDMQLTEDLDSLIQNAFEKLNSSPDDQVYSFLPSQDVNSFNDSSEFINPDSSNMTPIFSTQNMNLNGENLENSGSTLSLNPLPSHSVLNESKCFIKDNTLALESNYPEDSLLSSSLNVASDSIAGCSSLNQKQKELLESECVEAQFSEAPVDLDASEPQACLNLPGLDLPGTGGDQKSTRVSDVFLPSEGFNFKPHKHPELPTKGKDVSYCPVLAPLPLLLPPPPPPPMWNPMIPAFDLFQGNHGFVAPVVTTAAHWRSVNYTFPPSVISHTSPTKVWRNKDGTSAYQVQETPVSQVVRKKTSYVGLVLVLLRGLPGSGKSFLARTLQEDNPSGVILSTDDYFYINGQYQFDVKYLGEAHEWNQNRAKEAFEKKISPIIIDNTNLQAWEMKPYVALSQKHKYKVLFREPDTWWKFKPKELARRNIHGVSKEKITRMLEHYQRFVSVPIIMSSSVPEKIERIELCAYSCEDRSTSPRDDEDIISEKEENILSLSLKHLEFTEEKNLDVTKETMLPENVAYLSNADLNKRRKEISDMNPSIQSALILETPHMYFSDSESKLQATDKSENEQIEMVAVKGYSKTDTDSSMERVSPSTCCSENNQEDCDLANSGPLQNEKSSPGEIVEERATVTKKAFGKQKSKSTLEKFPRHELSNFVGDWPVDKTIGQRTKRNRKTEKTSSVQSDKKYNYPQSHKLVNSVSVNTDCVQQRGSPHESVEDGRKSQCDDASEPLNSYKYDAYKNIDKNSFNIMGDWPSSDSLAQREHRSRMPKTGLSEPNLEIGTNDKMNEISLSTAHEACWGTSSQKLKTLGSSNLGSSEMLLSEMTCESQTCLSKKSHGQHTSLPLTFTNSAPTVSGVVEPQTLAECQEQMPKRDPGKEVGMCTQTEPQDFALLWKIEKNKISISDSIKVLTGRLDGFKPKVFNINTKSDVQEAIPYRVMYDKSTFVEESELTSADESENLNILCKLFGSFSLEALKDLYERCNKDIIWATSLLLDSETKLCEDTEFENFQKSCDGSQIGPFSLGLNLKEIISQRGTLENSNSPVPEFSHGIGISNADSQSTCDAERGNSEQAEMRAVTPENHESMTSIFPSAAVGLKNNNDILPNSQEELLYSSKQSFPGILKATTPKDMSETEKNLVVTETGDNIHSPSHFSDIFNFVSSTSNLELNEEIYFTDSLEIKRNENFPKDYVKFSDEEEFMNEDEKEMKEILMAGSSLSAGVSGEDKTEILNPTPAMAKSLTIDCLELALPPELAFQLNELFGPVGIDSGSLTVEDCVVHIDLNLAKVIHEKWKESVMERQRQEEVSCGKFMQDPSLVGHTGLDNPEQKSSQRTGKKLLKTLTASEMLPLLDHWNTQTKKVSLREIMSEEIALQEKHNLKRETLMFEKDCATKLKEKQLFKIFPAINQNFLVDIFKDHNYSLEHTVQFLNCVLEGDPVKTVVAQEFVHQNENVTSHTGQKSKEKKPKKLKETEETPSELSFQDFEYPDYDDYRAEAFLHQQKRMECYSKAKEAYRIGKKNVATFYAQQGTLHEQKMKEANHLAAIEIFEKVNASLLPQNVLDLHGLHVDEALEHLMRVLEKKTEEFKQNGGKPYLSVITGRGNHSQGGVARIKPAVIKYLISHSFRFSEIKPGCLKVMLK
inactive: [1] 0.024 | [2] 0.04 | [3] 0.064 | [4] -0.022 | [5] -0.068

NAA16 (UniProt Q6N069)
Chain of UniProt Q6N069 (Q6N069 whole entry, looked up): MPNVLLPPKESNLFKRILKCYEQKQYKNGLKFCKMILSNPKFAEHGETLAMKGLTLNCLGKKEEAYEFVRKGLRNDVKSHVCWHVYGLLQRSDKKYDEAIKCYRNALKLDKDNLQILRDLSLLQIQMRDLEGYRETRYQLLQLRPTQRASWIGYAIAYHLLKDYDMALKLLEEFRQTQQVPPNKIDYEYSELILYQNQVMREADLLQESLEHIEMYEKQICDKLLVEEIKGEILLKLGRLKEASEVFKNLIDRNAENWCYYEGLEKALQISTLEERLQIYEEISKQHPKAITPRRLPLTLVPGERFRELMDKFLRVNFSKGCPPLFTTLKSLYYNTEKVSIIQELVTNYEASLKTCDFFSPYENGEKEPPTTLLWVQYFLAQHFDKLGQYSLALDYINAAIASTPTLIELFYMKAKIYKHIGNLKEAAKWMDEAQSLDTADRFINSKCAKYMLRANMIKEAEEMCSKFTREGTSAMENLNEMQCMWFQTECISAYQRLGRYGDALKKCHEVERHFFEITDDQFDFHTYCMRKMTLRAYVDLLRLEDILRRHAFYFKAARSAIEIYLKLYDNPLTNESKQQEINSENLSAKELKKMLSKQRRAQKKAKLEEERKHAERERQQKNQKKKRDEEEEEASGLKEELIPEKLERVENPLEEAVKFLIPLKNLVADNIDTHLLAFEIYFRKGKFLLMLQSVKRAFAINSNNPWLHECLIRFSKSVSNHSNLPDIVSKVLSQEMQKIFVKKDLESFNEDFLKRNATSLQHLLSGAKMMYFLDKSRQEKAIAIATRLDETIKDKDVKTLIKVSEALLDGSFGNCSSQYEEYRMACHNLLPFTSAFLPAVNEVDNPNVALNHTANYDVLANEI
inactive: [1] 0.027 | [2] 0.01 | [3] 0.168 | [4] 0.065

NFATC2 (UniProt Q13469)
inactive: [1] 0.027 | [2] 0.073 | [3] 0.064 | [4] 0.031 | [5] -0.1

OSBP (UniProt P22059)
Chain of UniProt P22059 (P22059 whole entry, looked up): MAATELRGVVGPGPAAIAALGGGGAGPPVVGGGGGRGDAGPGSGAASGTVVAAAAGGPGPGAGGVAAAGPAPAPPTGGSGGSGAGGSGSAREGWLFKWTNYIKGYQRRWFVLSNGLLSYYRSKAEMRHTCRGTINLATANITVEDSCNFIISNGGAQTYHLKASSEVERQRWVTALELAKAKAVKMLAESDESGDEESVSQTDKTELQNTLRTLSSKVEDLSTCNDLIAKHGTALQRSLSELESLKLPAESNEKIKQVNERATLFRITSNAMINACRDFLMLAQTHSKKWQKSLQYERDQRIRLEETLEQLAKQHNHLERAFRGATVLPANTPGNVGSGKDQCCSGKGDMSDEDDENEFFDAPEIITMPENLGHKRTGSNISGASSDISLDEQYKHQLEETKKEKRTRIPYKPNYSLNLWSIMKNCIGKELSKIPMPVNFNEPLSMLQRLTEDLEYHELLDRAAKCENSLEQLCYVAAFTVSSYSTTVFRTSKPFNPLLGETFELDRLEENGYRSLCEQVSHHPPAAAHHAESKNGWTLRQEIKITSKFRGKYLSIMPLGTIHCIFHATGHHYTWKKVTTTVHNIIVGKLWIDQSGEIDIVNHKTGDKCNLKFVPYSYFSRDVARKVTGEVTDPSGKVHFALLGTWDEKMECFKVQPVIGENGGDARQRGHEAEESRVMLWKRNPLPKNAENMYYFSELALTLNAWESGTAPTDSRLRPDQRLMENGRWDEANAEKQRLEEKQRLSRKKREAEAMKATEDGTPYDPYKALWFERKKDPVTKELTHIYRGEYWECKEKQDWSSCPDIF
inactive: [1] 0.007 | [2] 0.048 | [3] 0.036 | [4] -0.009 | [5] 0.039

NT5DC2 isoform 2 (UniProt Q9H857)
Chain of UniProt Q9H857 (Q9H857 whole entry, looked up): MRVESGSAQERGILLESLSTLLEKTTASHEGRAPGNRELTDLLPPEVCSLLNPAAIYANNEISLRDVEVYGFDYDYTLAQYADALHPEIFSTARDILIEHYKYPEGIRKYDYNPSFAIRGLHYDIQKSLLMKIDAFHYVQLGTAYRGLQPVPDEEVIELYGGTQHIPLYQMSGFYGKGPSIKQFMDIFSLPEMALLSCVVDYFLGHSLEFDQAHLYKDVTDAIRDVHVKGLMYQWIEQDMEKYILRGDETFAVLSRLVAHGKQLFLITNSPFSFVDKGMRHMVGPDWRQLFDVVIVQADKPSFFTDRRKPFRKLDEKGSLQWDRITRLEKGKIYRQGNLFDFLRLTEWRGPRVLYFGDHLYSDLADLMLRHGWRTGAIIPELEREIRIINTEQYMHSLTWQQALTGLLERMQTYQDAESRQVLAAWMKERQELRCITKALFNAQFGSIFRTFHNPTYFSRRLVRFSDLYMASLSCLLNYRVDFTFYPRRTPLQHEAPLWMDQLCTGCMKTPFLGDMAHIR
inactive: [1] 0.021 | [2] -0.026 | [3] 0.009 | [4] 0.051 | [5] -0.022

NIPBL (UniProt Q6KC79)
inactive: [1] 0.003 | [2] -0.055 | [3] -0.001 | [4] -0.014 | [5] -0.01

NPLOC4 isoform 2 (UniProt Q8TAT6)
inactive: [1] 0.035 | [2] 0.017 | [3] 0.025 | [4] -0.012 | [5] -0.064

NUSAP1 (UniProt Q9BXS6)
inactive: [1] 0.039 | [2] 0.018 | [3] -0.001 | [4] 0.026 | [5] -0.223

NADK2 (UniProt Q4G0N4)
inactive: [1] 0.057 | [2] 0.007 | [3] -0.006 | [4] 0.045 | [5] -0.012

NUMB (UniProt P49757)
inactive: [1] 0.001 | [2] 0.034 | [3] 0.009 | [4] 0.004 | [5] -0.032

MTCH2 (UniProt Q9Y6C9)
inactive: [1] 0.013 | [2] 0.001 | [3] -0.006 | [4] -0.014 | [5] -0.083

NFIC (UniProt P08651)
Chain of UniProt P08651 (P08651 whole entry, looked up): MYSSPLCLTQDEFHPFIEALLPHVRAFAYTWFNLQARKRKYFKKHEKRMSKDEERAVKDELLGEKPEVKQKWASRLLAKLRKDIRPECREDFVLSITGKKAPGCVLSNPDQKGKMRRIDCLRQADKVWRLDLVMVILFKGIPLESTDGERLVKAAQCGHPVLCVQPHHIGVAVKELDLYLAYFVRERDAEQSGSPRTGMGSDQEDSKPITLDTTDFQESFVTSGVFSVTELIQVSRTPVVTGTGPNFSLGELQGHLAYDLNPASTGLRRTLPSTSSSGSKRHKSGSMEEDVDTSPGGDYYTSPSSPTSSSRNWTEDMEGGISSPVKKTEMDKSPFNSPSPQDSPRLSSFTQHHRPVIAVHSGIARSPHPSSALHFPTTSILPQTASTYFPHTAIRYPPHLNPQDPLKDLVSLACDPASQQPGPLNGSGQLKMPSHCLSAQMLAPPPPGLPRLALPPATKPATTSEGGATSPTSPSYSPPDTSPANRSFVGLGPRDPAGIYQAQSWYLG
inactive: [1] 0.023 | [2] 0.018 | [3] -0.056 | [4] 0.052 | [5] -0.177

NBEAL2 (UniProt Q6ZNJ1)
inactive: [1] -0.047 | [2] 0.055 | [3] 0.015 | [4] -0.029 | [5] 0.044

NARS2 (UniProt Q96I59)
Chain of UniProt Q96I59 (Q96I59 whole entry, looked up): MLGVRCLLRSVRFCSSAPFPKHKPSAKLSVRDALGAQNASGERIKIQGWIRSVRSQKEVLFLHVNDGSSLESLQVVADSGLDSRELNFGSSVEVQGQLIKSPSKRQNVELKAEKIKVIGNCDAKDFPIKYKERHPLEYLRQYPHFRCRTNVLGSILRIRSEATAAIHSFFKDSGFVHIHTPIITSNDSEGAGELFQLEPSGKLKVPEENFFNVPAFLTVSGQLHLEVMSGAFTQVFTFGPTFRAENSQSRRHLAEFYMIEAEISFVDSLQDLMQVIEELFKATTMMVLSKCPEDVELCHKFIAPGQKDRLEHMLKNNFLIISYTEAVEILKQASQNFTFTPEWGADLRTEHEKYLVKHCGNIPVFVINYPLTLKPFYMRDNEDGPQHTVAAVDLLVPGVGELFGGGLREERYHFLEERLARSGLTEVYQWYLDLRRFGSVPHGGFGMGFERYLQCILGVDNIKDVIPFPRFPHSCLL
inactive: [1] 0.013 | [2] 0.024 | [3] 0.092 | [4] 0.053 | [5] -0.05

NFATC1 (UniProt O95644)
inactive: [1] -0.006 | [2] 0.047 | [3] -0.017 | [4] 0.003 | [5] -0.127

MT-ND1 (UniProt P03886)
inactive: [1] -0.057 | [2] -0.098 | [3] -0.055 | [4] -0.077 | [5] -0.039

NCAPH2 (UniProt Q6IBW4)
inactive: [1] 0.027 | [2] -0.001 | [3] 0.035 | [4] -0.005 | [5] 0.024

OGT (UniProt O15294)
inactive: [1] 0.029 | [2] 0.012 | [3] 0.016 | [4] 0.067 | [5] 0.039

NUP210 (UniProt Q8TEM1)
inactive: [1] -0.101 | [2] 0.07 | [3] 0.016 | [4] 0.04 | [5] 0.028
